# Results as given in PubChem BioAssay (NCI).
# Compounds without any hit were thinned out: in the full panel of roughly 83,000, 20% have a hit.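 In brief: 96-well plates, 48 h treatment, single concentration, percent growth endpoint.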 A number with no mark means an inactive call. The source made the active and inactive calls. How the source made its calls: active means growth percent below 10; inactive means the rest.
# Tested on: SF-268 CNS
# Experiment: NCI-60 one-dose screen, 48 h (100 = growth as untreated, 0 = no growth, -100 = all killed)
# Conditions: 10 µM unless noted
row,SMILES,growth
1,O=C(NNc1nc2cc(F)c(F)cc2n2cccc12)c1ccncn1,18.7%
2,O=C(CCCCCCN1CC(=O)N2[C@@H](c3cccc(Cl)c3)c3[nH]c4ccccc4c3C[C@H]2C1=O)NO,64.4%
3,O=C(/C=C/c1cn(-c2ccccc2)nc1-c1ccc(Cl)cc1)c1cc2ccccc2oc1=O,90.8%
4,COc1cc(/C=C/C(=O)c2ccc(NC(=O)COc3cccc4cccnc34)cc2)cc(OC)c1OC,81.6%
5,O=C(Nc1cccc(Cl)c1)Nc1nc2ccc([N+](=O)[O-])cc2s1,9.76% (active)
6,O=C(NNc1nc2cc(F)cc(F)c2n2cccc12)c1ccncn1,12.5%
7,C[C@H]1[C@H](C)CC[C@]2(COC(=O)c3cccnc3)CC[C@]3(C)C(=CC[C@@H]4[C@@]5(C)CCCNC(C)(C)[C@@H]5CC[C@]43C)[C@H]12,76.3%
8,CN1CCN(c2ccc(NC(=O)Nc3ccc4c(ccn4-c4cccc(C(N)=O)n4)c3)cc2C(F)(F)F)CC1,82.1%
9,COc1ccc(OC)c([C@H]2c3[nH]c4ccccc4c3C[C@H]3C(=O)N(CCCCCCC(=O)NO)CC(=O)N23)c1,104%
10,CS(=O)c1nccc(-c2c(-c3ccc(F)c(OCc4ccccc4)c3)nc3sccn23)n1 (stereo unspecified),105%
11,CC(=O)NC(C)(C)C(=O)N1CCC[C@H]1C(=O)NC(C)(C)C(=O)N[C@@H](C)C(=O)NC(C)(C)C(=O)N[C@@H](C)C(=O)N[C@@H](CCC(N)=O)C(=O)NC(C)(C)C(=O)N[C@H](C(=O)NC(C)(C)C(=O)NCC(=O)N[C@@H](CC(C)C)C(=O)NC(C)(C)C(=O)N1CCC[C@H]1C(=O)N[C@H](C(=O)NC(C)(C)C(=O)NC(C)(C)C(=O)N[C@@H](CCC(N)=O)C(=O)N[C@@H](CCC(N)=O)C(=O)N[C@H](CO)Cc1ccccc1)C(C)C)C(C)C,64.3% [4.25 µM]
